# TROY signal inh = inhibitors of TROY-driven NF-kB signaling, primary screen, Q293 LMP1-TROYcd cells, NF-kB luciferase, uHTS | Q293 LMP1-TROYcd NF-kB luciferase reporter, 4 h | inhibition, % at 10 µM | 360,000 compounds, 0.98% hits | AID 1347056, 2019;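 active = compounds whose plate-normalised and pattern-corrected inhibition of the luciferase reporter signal at the single screening dose is 50% or more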
# LGR2 inh = inhibitors of bursicon-induced LGR2 CRE-luciferase signal, primary screen, cell-based, HEK293, CRE-luciferase reporter, bursicon stimulation; Drosophila bursicon receptor LGR2 (rickets); bursicon-stimulated, 4 h; inhibition, % at 9.99 µM; 380,000 compounds, 0.35% hits; AID 720647, 2013;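 active = drop in luminescence signal, shown as inhibition above about 50% in the replicate tests, limit read from the data, passing the limit was not always enough; inconclusive = probably only some replicates passing the limit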;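 note: agonist challenge used bursicon conditioned medium at about half maximal strength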
# EWS-Fli block = EWS/Fli-driven NR0B1 reporter inhibitors, primary screen, A673 cells, NR0B1 luciferase, luminescence, MLPCN library | viability-normalised | inhibition, % at 12.6 µM | 350,000 compounds, 0.67% hits | AID 651661, 2012;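 active = mean inhibition of at least 50% after viability correction, with every replicate also passing that limit; inconclusive = mean reaches 50% but only one of two replicates passes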;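 note: firefly luciferase signal divided by Alamar Blue viability fluorescence both relative to DMSO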
# TWEAK-Fn14 inh = inhibitors of TWEAK-Fn14 signaling, primary screen, luciferase reporter cells, uHTS; 360,000 compounds, 2% hits; TWEAK-stimulated Fn14 reporter cells, luciferase luminescence, 8 h; inhibition, % at 10 µM; in the data active = inhibition above about 50%
# PAX8 reporter = inhibitors of PAX8-driven TPO luciferase reporter, primary screen, RMG-I cells, single concentration; inhibition, % at 12.6 µM; SteadyGlo, 24 h; 360,000 compounds, 1.2% hits;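 active = mean replicate inhibition at least 60% with every replicate also reaching 60%; inconclusive = only one of the two criteria is met; inactive = mean below 60% and not all replicates reaching 60%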;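 note: luciferase light reporting Pax8 driven TPO promoter activity; plate controls were median of neutral control wells for no effect and mitoxantrone controls for full effect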
# * = called active by the depositor; ? = inconclusive; / = not tested or not shown. In the library only some 2.8% were active in any assay of this set; here they are far more common.
SMILES,TROY signal inh,LGR2 inh,EWS-Fli block,TWEAK-Fn14 inh,PAX8 reporter
COc1ccc(NC(=O)Nc2ccc3c(c2)[C@H]2C[C@H](CC(=O)N4CCCCC4)O[C@H](CO)[C@H]2O3)cc1,/,7.2,2.5,/,5.8
COc1ccc(CNC(=O)CSc2nnc3c(n2)[nH]c2ccccc23)cc1,9.6,-11.9,-3.5,25.7,-5.1
COc1ccc(OC)c(CNc2ccc3c(c2)CCC3)c1,50.6*,-35.8,-6.1,60.5*,-6.3
NCC[C@H]1CC[C@H](NS(=O)(=O)Cc2ccccc2)[C@@H](CO)O1,/,88.9*,-4.9,/,8.0
COc1cc(/C=C2/SC(=S)N(Cc3ccccc3)C2=O)cc(Cl)c1O,50.6*,8.8,13.6,65.4*,-23.0
Cc1nnc(NC(=O)C2CC(=O)N(c3ccc4c(c3)OCCO4)C2)s1 (stereo unspecified),1.9,0.6,1.9,25.9,-8.0
Cc1cc(C)c(NC(=O)C2CC(=O)N(c3ccc4c(c3)OCCO4)C2)c(C)c1 (stereo unspecified),13.3,/,/,42.0,/
CCN(CC)c1ccc(C(=C2C=CC(=[N+](CC)CC)C=C2)c2ccccc2)cc1,88.6*,105.0*,39.6,106.6*,113.0*
CCOC(=O)Nc1ccc2c(c1)N(C(=O)CCN(CC)CC)c1ccccc1S2=O (stereo unspecified),54.5*,35.8,6.0,64.5*,108.6*
Cc1nnc(N/N=C/c2cccc(C(F)(F)F)c2)n1N,45.8,-1.8,-1.6,-6.2,108.1*
COc1ccc(CCC(=O)N2CCN(S(=O)(=O)c3ccc4ccccc4c3)CC2)cc1,-0.1,/,/,1.6,/
C[C@H]1CCCCO[C@H](CN(C)C(=O)Nc2ccc(C(F)(F)F)cc2)[C@@H](C)CN([C@@H](C)CO)C(=O)c2cc(NC(=O)CCC(F)(F)F)ccc2O1,/,22.3,-2.6,/,87.3*
COc1ccc(-n2c(Cc3cccn3C)nnc2SCC(=O)Nc2cc(Cl)ccc2OC)cc1,3.0,-4.0,9.8,62.3*,25.0
O=C(CCS(=O)(=O)c1ccc(Cl)cc1)Nc1nc(-c2cccnc2)cs1,8.6,-4.9,-3.8,-13.5,18.2
CCOc1ccccc1NC(=O)c1ccc(C(=O)Nc2ccccc2OCC)nc1,11.3,1.0,-4.7,-11.2,39.7
COc1ccccc1Nc1nnc(SCC2CCCCO2)s1 (stereo unspecified),28.8,36.3,19.0,64.9*,7.0
CCC(=O)Nc1ccc2c(c1)C(=O)N(C)[C@@H]1CC[C@@H](CC(=O)NCCOC)O[C@@H]1CO2,/,1.0,-1.6,/,-7.5
O=c1c2[nH]c3cccc(Cl)c3c2ncn1CCN1CCCCC1,-6.3,-20.8,/,-4.7,/
C=CCN1C=CC(=C/C=C(/C#N)C(=O)OCC)C=C1,-21.9,/,/,50.5*,-127.4
CC1(C)CC(=O)C2=C(C1)NC1=C(C(=O)c3ccccc31)C2c1ccccc1 (stereo unspecified),1.7,/,9.4,63.7*,16.6
CC1Cc2ccccc2N1C(=S)NC(=O)c1ccc(Cl)cc1Cl (stereo unspecified),42.7,-5.7,17.4,2.7,62.5*
COCCN1CCn2c(nc3cc([N+](=O)[O-])ccc32)C1,88.7*,-24.5,-12.0,93.6*,4.2
Cc1ccc(S(=O)(=O)N(C)C[C@H]2Oc3ccc(NS(=O)(=O)c4cccs4)cc3C(=O)N([C@@H](C)CO)C[C@@H]2C)cc1,/,-28.0,7.4,/,-30.6
Cc1ccc(CONC(=O)c2ccc(Cl)cc2)cc1,-56.2,-67.2,-44.4,-13.2,-160.6
CCOC(=O)c1cn2nc(N3CCCC3)ccc2n1,48.1,68.2*,-51.1,78.9*,29.2
SMILES,TROY signal inh,LGR2 inh,EWS-Fli block,TWEAK-Fn14 inh,PAX8 reporter
COC(=O)c1[nH]c2cccc(Cl)c2c1NC(=O)CN(C)C1CCCCC1,-2.2,/,/,94.8*,/
CO[C@H]1CN(C)C(=O)c2cc(NC(C)=O)ccc2OC[C@@H](C)N(C(=O)c2ccc(F)cc2)C[C@@H]1C,/,14.0,-0.9,/,/
O=C(C[C@H]1CC[C@H]2[C@@H](COC[C@H](O)CN2Cc2cccc(C(F)(F)F)c2)O1)NCc1ccc(Cl)cc1,/,-6.6,-5.7,/,69.8*
CCCC#Cc1ccc2c(c1)O[C@@H](CN(C)C(=O)c1ccccn1)[C@@H](C)CN([C@@H](C)CO)S2(=O)=O,/,1.6,-0.3,/,/
CC(=O)c1ccc(NS(=O)(=O)c2ccc(C)cc2)cc1,-5.0,/,/,-4.1,/
CC(C)NC(=O)N(C)C[C@H]1Oc2c(NC(=O)Nc3ccccc3)cccc2C(=O)N([C@@H](C)CO)C[C@H]1C,/,4.5,4.8,/,-3.0
Cc1cccc(N2CCN(C(=O)c3cccc(N4CCCC4=O)c3)C(C)C2)c1 (stereo unspecified),13.0,-2.6,59.9*,18.5,26.5
COc1ccc(C(c2c(NC(=O)c3ccco3)sc(C)c2C)N2CCOCC2)cc1 (stereo unspecified),51.5*,8.4,31.4,82.6*,-103.1
C[C@@H]1CCCCO[C@@H](CN(C)Cc2ccc(Cl)c(Cl)c2)[C@@H](C)CN([C@H](C)CO)C(=O)c2cc(NS(=O)(=O)c3ccccc3)ccc2O1,/,22.0,-11.8,/,-2.3
CC(C)n1cnc2cc(NCc3ccccc3O)ccc21,27.5,-16.3,-34.4,5.7,-8.1
C[C@H](CO)N1C[C@H](C)[C@@H](CN(C)C(=O)c2ccccc2)OCCCC[C@H](C)Oc2ccc(NC(=O)Nc3ccc(C(F)(F)F)cc3)cc2C1=O,/,10.3,-5.8,/,-37.2
COc1ccc(/C=C/c2nc(N)nc(-c3ccccc3O)n2)cc1OC,13.1,27.6,-7.6,55.2*,-7.2
C[C@@H]1CN([C@@H](C)CO)C(=O)c2cc(NC(=O)Cc3cn(C)c4ccccc34)ccc2O[C@@H]1CN(C)S(=O)(=O)c1cn(C)cn1,/,-3.0,-16.6,/,/
COc1ccc(Cl)cc1NC(=O)c1cccc([N+](=O)[O-])c1O,56.4*,-20.8,-16.3,16.4,0.9
O=C(Cc1ccccc1)NC(Nc1cccc2ccccc12)C(Cl)(Cl)Cl (stereo unspecified),56.4*,/,/,11.7,/
C/C(=N\NC(=O)c1ccc(CN2CCc3ccccc3C2)cc1)c1ccccc1O,37.7,11.3,22.7,82.6*,11.3
Cn1c(NCc2ccco2)nc2c1c(=O)n(Cc1ccc(Cl)c(Cl)c1)c(=O)n2C,29.2,/,/,50.1*,/
C[C@@H]1CCCCO[C@H](CN(C)S(=O)(=O)c2ccc(F)cc2)[C@H](C)CN([C@@H](C)CO)C(=O)c2cc(NS(=O)(=O)c3ccc(F)cc3)ccc2O1,/,5.7,3.8,/,30.1
Cc1cc(C(=O)Nc2cccc3c2O[C@H](CN(C)C(=O)Nc2ccc4c(c2)OCO4)[C@H](C)CN([C@@H](C)CO)C3=O)n(C)n1,/,-16.1,-3.0,/,/
C[C@H](CO)N1C[C@H](C)[C@H](CN(C)S(=O)(=O)c2ccccc2)Oc2ccc(NC(=O)Cc3ccccc3)cc2C1=O,/,-12.6,5.6,/,-10.9
O=C(Nc1ccc2c(c1)OCCO2)C1CCCN1C(=O)Nc1ccc(F)cc1 (stereo unspecified),32.0,4.1,6.6,59.5*,-7.3
COc1ccc2c3c(n(C)c2c1)[C@@H](CO)N(S(C)(=O)=O)CC31CCN(Cc2cncnc2)CC1,/,3.6,-5.4,/,11.7
C[C@@H]1CN([C@H](C)CO)C(=O)c2cc(NC(=O)Nc3ccc(C(F)(F)F)cc3)ccc2O[C@@H](C)CCCCO[C@H]1CN(C)C(=O)Nc1ccc(C(F)(F)F)cc1,/,11.9,3.1,/,95.6*
COc1ccccc1NC(=O)Nc1ccc2c(c1)C(=O)N(C)C[C@@H](OC)[C@H](C)CN(C)[C@H](C)CO2,/,8.5,-0.6,/,1.7
CC=Cc1ccc2n(c1=O)C[C@@H]1[C@@H](CO)[C@H](C(=O)N(C)C)[C@H]2N1CC1CC1 (mixture of isomers),/,-2.7,-3.3,/,-8.0
O[C@@H]1[C@@H](O)C=C2CCN3Cc4cc5c(cc4[C@H]1C23)OCO5 (stereo partly specified),67.8*,88.2*,43.9,75.0*,102.3*
Cc1ccc(O)c(N)c1,37.3,/,/,33.5,/

# Source: PubChem
